ChEMBL document CHEMBL3988442, “University of Dundee, Small-Polar-MMV Screening Library” (2021)
The whole screen tested about 48,000 compounds, of which about 13,000 (27%) showed an effect of 50% or more. The list shows a part of the results.

tested on: Wolbachia pipientis; assay: Anti-Wolbachia Cell-Based Screen; assay type: functional; set-up: scale not given: in the data most compounds retested in dose-response had high values; details: 5 µM

In order of falling “Percent Effect” value:
1. Cc1nc(C)n(CC2CCCN(Cc3cc(C#N)ccc3F)C2)n1 (stereo unspecified)  126.4%
2. CCC(C)N(Cc1sccc1C)C(=O)c1ccc(S(C)(=O)=O)cc1 (stereo unspecified)  114.6%
3. CCC(C)N(Cc1sccc1C)C(=O)c1ccc2cccnc2n1 (stereo unspecified)  114.4%
4. CCC(C)N(Cc1sccc1C)C(=O)c1cnc[nH]1 (stereo unspecified)  112.1%
5. Cc1nc(C)n(CC2CN(c3ncccc3C#N)CCO2)n1 (stereo unspecified)  109.9%
6. CCC(C)N(Cc1sccc1C)C(=O)c1cc(N)ccn1 (stereo unspecified)  107.3%
7. CC(C)(C)c1cc(=O)n2c(n1)SCC(C(=O)NCc1ccccn1)C2 (stereo unspecified)  106.1%
8. Cc1nc(C)n(CC2CN(Cc3cc(C#N)ccc3F)CCO2)n1 (stereo unspecified)  105.5%
9. Cc1ccc2c(c1)[C@@H](CC(=O)N(C)C)CCO2  103.2%
10. CC(C)(C)c1cc(=O)n2c(n1)SCC(C(=O)NCc1ccco1)C2 (stereo unspecified)  102.3%
11. Cc1nc(C)n(CC2CCCN(Cc3cccc(F)c3F)C2)n1 (stereo unspecified)  100.4%
12. Cc1nc(C)n(CC2CCCN(CCOc3ccccc3C#N)C2)n1 (stereo unspecified)  99.48%
13. Cc1nc(C)n(CC2CCCN(Cc3ccccc3C#N)C2)n1 (stereo unspecified)  99.33%
14. Cc1nc(C)n(CC2CCCN(Cc3ccc(F)cc3C#N)C2)n1 (stereo unspecified)  96.96%
15. Cc1ccc2c(c1)[C@@H](CC(=O)N1CCN(C)CC1)CCO2  86.47%
16. Cc1ccc2c(c1)[C@@H](CC(=O)N1CCOCC1)CCO2  86.47%
17. N#Cc1ccccc1OCCN1CCCC(c2noc(C3CC3)n2)C1 (stereo unspecified)  29.76%
18. Cc1ccc2c(ccn2CCC(=O)N2CCC(C(N)=O)CC2)c1  23.62%
19. O=S(=O)(NCC1CCOc2ccccc2C1)N1CCOCC1 (stereo unspecified)  11.66%
20. N#Cc1ccc(CN2CCCC(Cn3cncn3)C2)c(F)c1 (stereo unspecified)  10.83%
21. Cc1nc(C)n(CC2CN(c3ncnc4[nH]ccc34)CCO2)n1 (stereo unspecified)  9.938%
22. O=C1CCOCCN1Cc1ccc(Cl)c(Cl)c1  9.877%
23. Cc1ccsc1CN(C)Cc1ncccc1C(=O)O  8.285%
24. COCC(=O)N1CCC2(CC1)CC(N1CCOCC1)c1ccc(C)cc12 (stereo unspecified)  6.475%
25. O=C(O)COc1ccc(Cl)cc1CN1CCC2(CCOCC2)CC1  5.352%
26. Cn1nc2c(cc1=O)CN(Cc1nc(C(C)(C)C)no1)CC2  5.069%
27. C=C(C)CN1CCC(Nc2nc(C)ns2)CC1  3.989%
28. Cc1ccsc1CN(C)CCc1scnc1C  3.291%
29. Cc1nc(CN2CCCC(CCc3ccccc3C(F)(F)F)C2)co1 (stereo unspecified)  3.253%
30. Cc1nc(C)n(CC2CN(Cc3cccc(C#N)c3)CCO2)n1 (stereo unspecified)  2.978%
31. Cc1ccc(C2CSCCN2CC(=O)N2CCOCC2)cc1 (stereo unspecified)  2.726%
32. COC(=O)c1ccc(S(=O)(=O)NCC(O)c2sccc2C)cc1 (stereo unspecified)  1.544%
33. CNS(=O)(=O)c1csc(C(=O)N(C)Cc2sccc2C)c1  1.133%
34. Cc1ccc2c(c1)C(NC1CCN(C)CC1)CCCO2 (stereo unspecified)  0.3143%
35. Cc1nc(C)n(CC2CN(Cc3cccc4c3OCCO4)CCO2)n1 (stereo unspecified)  -0.04658%
36. CN(Cc1ccc(F)cc1)Cc1nc(-c2cnccn2)no1  -0.4176%
37. Cc1nc(C)n(CC2CCCN(CCc3ccccn3)C2)n1 (stereo unspecified)  -0.6255%
38. Cc1cc(C)c(CNC(=O)N(C)Cc2sccc2C)c(=O)[nH]1  -0.6521%
39. Cc1ccsc1CN(Cc1ncccc1C(=O)O)C1CC1  -1.02%
40. CCN1C(=O)C(c2ccccc2)CC12CCN(c1ncccn1)CC2 (stereo unspecified)  -1.132%
41. O=C(NC1CC1)[C@H]1COC[C@H]2CN(c3ncc(F)cn3)C[C@H]21  -1.694%
42. CC(C)Cc1cc(CNC(=O)C2CCCN(Cc3ccco3)C2)no1 (stereo unspecified)  -2.049%
43. CS(=O)(=O)N1CCOC2(CCN(c3nccs3)CC2)c2ccccc21  -2.369%
44. Cc1nc(C)n(CC2CCCN2Cc2ccc(F)cc2C#N)n1 (stereo unspecified)  -2.788%
45. CNS(=O)(=O)CC(=O)N1CCC(c2ccc(F)c(F)c2)CC1  -2.799%
46. CC(NC(=O)N1CCc2ccccc21)c1nncn1C (stereo unspecified)  -4.094%
47. CN(Cc1ccccn1)C(=O)CC1CCOc2ccccc21 (stereo unspecified)  -4.334%
48. CN(C)C(=O)CC1CCOc2ccccc21 (stereo unspecified)  -4.71%
49. COc1cnc(N2CC(N3CCOCC3)C2)nc1-c1ccnn1C  -5.867%
50. Cc1ccsc1CNC(=O)CSc1nnc[nH]1  -7.3%
51. Cc1nc(C)n(CC2CN(c3nnc(C)c(C)c3C#N)CCO2)n1 (stereo unspecified)  -9.439%
52. CNS(=O)(=O)c1csc(C(=O)NCc2sccc2C)c1  -10.67%
53. CCc1n[nH]c(C2CN(Cc3ncc(CC)o3)CCO2)n1 (stereo unspecified)  -12.36%
54. O=C(NCc1cn2cccnc2n1)C1CC(=O)N(Cc2ccccn2)C1 (stereo unspecified)  -14.07%
55. CSc1ccc(NC(=O)NCC(O)C(C)C)cc1F (stereo unspecified)  -14.41%
56. Cc1cc(C)n(CC2CCCN2Cc2ccc(F)cc2C#N)n1 (stereo unspecified)  -16.28%
